Screening data: PubChem, National Center for Advancing Translational Sciences (NCATS)
The list is not random: actives were taken first. Their share in the collection is about 1.4%.
uPA generation: cell surface uPA generation inhibition. cell surface uPA generation assay, qHTS. Potency, µM (highest dose often 38.3 µM), without a hit: at the highest dose activity change, negative = inhibition, hits mostly inhibitors. actives 0.31% (n = 330,000); active = well fitted inhibition curve with a large enough effect; inconclusive = small, poorly fitted or top-dose-only effect; inactive = no such curve, though single readings can be large or run the other way; tested in mouse RAW 264.7 cells; note: potency is the fitted concentration of half-maximal effect; % is set by controls: 0 for no effect and ±100 for the full control effect; nearly all actives have a fitted effect of over 55% in size
KCNH2 3.1 block: blocks the human KCNH2 3.1 channel isoform; U2OS KCNH2 3.1, thallium flux FluxOr; hits give low values; activity change, % (tested at about 1.8 µM); actives 0.95% (n = 340,000); AID 720553;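 active = maximum activity change below -70%; inconclusive = maximum activity change from -70% to -50%; inactive = maximum activity change above -50%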;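 note: thallium influx rate constant from kinetic fluorescence after stimulation buffer; % is set by controls: 0 for no effect and ±100 for the full control effect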
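We transduce U2OS cells with the mutant 3.1 virus, culture them overnight, load FluxOr with Red40 quencher for 45 min, then add stimulation buffer and read kinetically for 2 min to derive a normalized rate constant.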
S-ASM inh: blocks human secretory acid sphingomyelinase; placental ASM, HMU-PC fluorogenic substrate, 60 min; Potency, µM (doses to about 57.5 µM), without a hit: at the top dose activity change, negative = inhibition, most hits filed as inhibitors; actives 0.006% (n = 340,000); AID 504937; note: potency is the fitted concentration of half-maximal effect
Target sequence (P17405 47-631 limits assumed): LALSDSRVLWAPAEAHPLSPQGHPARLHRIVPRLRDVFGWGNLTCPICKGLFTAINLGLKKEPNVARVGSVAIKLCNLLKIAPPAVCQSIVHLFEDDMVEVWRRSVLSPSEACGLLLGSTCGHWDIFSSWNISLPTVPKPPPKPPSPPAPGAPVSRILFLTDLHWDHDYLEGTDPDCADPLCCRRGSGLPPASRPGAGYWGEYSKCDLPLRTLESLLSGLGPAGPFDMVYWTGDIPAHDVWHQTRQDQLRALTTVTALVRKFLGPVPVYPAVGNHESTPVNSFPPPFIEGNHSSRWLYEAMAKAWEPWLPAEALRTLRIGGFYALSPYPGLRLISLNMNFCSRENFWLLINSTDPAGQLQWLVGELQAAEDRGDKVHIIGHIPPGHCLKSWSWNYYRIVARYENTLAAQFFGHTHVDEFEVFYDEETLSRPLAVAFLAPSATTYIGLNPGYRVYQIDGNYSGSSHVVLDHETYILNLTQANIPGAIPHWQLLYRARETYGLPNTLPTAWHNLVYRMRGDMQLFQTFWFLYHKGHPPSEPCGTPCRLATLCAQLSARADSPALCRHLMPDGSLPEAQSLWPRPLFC
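HMU-PC0 cleavage (9 uM final) by human placental ASM, 60 min at 37 °C following 10 min compound exposure at RT; stopped at pH 10, fluorescence Ex 386/Em 447 nm.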
p53 reactivator: restores transcriptional activity of mutant p53. H1299 p53-A138V BP100-luciferase reporter, luminescence, 24 h. Potency, µM (titrated, usually from 92.2 µM), for the others: at the highest dose activity change, positive = activation, hits mostly activators. actives 0.063% (n = 320,000); note: potency is the fitted concentration of half-maximal effect; % of control where 0% means no effect; nearly all actives have a fitted effect of over 45% in size
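p53-null H1299 cells stably carrying temperature-sensitive p53-A138V and a BP100-luciferase reporter were pinned with compounds (4-point, 1:5 series) and held 24 hrs at 37 deg C. Luminescence was read 10 min after detection reagent.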
hERG WT inh: inhibitors of human wildtype KCNH2 potassium channel. Q12809. U2OS, BacMam KCNH2, thallium flux FluxOr; hits give low values. activity change, % at 1.84 µM. actives 0.37% (n = 340,000). AID 720551;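 active = maximum activity change below -70%; inconclusive = maximum activity change between -70% and -50%; inactive = maximum activity change above -50%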; note: % is set by controls: 0 for no effect and ±100 for the full control effect
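U2OS cells transduced with wild-type KCNH2 virus are loaded with FluxOr dye for 45 min, and thallium flux is measured in kinetic reads before and after stimulation buffer. Rate constants are normalized to DMSO controls.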
Mm-Cpn inhibitor: M. maripaludis TRiC chaperonin inhibition | Potency, µM (titrated, usually from 76.9 µM), without a hit: top-dose activity, negative = inhibition, usual class: inhibitors | purified Mm-Cpn ATPase, ADP Transcreener TR-FRET | actives 0.031% (n = 330,000); note: potency is the fitted concentration of half-maximal effect; % is set by controls: 0 for no effect and ±100 for the full control effect; nearly all actives have a fitted effect of over 80% in size
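Measured: ADP formation by purified Mm-CPN. Conditions: 25 nM protein, 10 uM ATP, Tris pH 7.4 with Mg2+, K+ and DTT, 37°C for 30 min. Detection: Transcreener HTRF after 30 min at room temperature.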
Active calls of the source: *; i = inactive; ? = inconclusive; / = not tested or not shown; [ ] = another dose, or the depositor's remark. Unless noted, calls come from the whole dose curve; as a rule, active = well fitted curve in the direction sought with a large enough effect; inconclusive = small, poorly fitted or top-dose-only effect, or another doubt; inactive = no such curve, though single readings can be large; an effect the other way counts as inactive or inconclusive.

SMILES | uPA generation | KCNH2 3.1 block | S-ASM inh | p53 reactivator | hERG WT inh | Mm-Cpn inhibitor
CN(CC(=O)Nc1cccnc1)S(=O)(=O)c1ccc(Br)cc1 | -0.6% | / | 1.4% | -8.0% | -3.5 | -1.4%
COc1cccc(-c2csc(N3CCC(C(N)=O)CC3)n2)c1 | / | / | / | / | / | -2.6%
OCC1(CCc2ccccc2)CCCN(CCCC(F)(F)F)C1 (stereo not given) | -11.6% | -10.4 | -0.8% | -4.1% | 42.4 | -1.9%
Cc1c(C(c2ccc(C(=O)O)cc2)c2c(C)n(C)n(-c3ccccc3)c2=O)c(=O)n(-c2ccccc2)n1C | -4.1% | 7.8 | 11.6% | -1.7% | 2.9 | 0.6%
CNC(=O)CSc1nnc(-c2ccncc2)n1Cc1ccccc1 | 0.6% | -0.2 | 6.0% | 11.0% | -8.2 | -1.0%
Cc1cccc(Nc2nc(N)nc(CN3CCN(c4ccccc4F)CC3)n2)c1 | -4.2% | -79.5* | 2.7% | / | 25.2 | /
CCC(=O)c1cc(Br)ccc1OCC(=O)N1CCN(S(=O)(=O)c2ccccc2)CC1 | 7.1% | -15.9 | -1.2% | / | 4.9 | /
COc1ccc(CN(Cc2cccn2C)C(=O)c2cc3cc(OC)ccc3[nH]2)cc1 | 1.8% | 3.4 | -6.4% | -4.7% | 2.6 | 44.7µM*
Cc1ccc(Nc2nc(N)nc(CSc3nc4ccccc4s3)n2)cc1 | -3.2% | -72.0* | -27.6% | 5.7% | -2.9 | 0.4%
Cn1nnnc1Sc1ncnc2scc(-c3ccc(-c4ccccc4)cc3)c12 | 2µM* | / | -4.5% | -9.6% | / | ?
COc1ccc2oc(C(=O)OCC(=O)NC3CCS(=O)(=O)C3)c(C)c2c1 (stereo not given) | / | 13.2 | / | / | 9.7 | /
c1ccc(-c2cn3ccccc3n2)cc1 | -6.2% | 1.8 | 0.3% | / | -1.1 | /
CC(C)=CCN1CCC(n2nccc2NC(=O)c2ccccc2Cl)CC1 | -19.4% | 16.6 | -1.1% | 9.6% | 96.6 | 1.9%
Oc1ccc(-c2cn3ccccc3n2)cc1 | 3.98µM* | 12.8 | 5.4% | 7.1% | 9.5 | -6.3%
NC(=Nc1ccccc1)N(c1ccccc1)c1ccccc1 | -6.3% | 2.4 | 6.8% | / | -1.8 | /
OC(COC(c1ccc(F)cc1)c1ccc(F)cc1)CN1CCc2ccccc2C1 (stereo not given) | 5.4% | -109.6* | -0.1% | 0.9% | -29.2 | -0.2%
COCC(=O)Nc1nc(-c2ccc([N+](=O)[O-])cc2)cs1 | ? | 7.0 | 1.3% | 3.4% | 6.0 | -2.8%
O=C(Cc1cccs1)N1CCN(S(=O)(=O)c2ccc(Cl)c(C(F)(F)F)c2)CC1 | 2.3% | 5.7 | -2.4% | 3.2% | 8.5 | 0.4%
COc1ccc(N2CCN(C(=O)CCCCCn3c(=S)[nH]c4ccc(N5CCOCC5)cc4c3=O)CC2)cc1 | / | ? | / | / | 10.2 | /
O=C(Nc1cccn(Cc2c(F)cccc2Cl)c1=O)NC1CCCCC1 | 11.2µM* | -7.7 | -1.6% | 4.3% | -0.1 | -0.9%
COc1ccccc1Nc1nc(N)nc(CN2CCN(c3ccccc3F)CC2)n1 | -4.2% | -19.3 | 4.1% | 6.7% | 20.7 | 1.6%
Cc1ccc(C)c(C(=O)C(C)Sc2nc3nn(-c4ccccc4)c(=O)c-3c3n2CCCCC3)c1 (stereo not given) | 11.0% | 5.5 | -18.6% | 19.7% | -4.3 | 0.2%
COc1ccccc1Nc1nc(N)nc(CN2CCCCC2)n1 | 2.4% | 2.8 | 6.4% | 1.6% | 23.4 | -2.6%
CCN(CCNC(=O)C1CCN(Cc2nc(-c3ccc(Cl)cc3)oc2C)CC1)c1ccccc1 | -11.7% | -72.2* | -0.8% | -37.9% | -28.6 | -0.1%
CNC(=O)c1cc(Oc2ccc(NC(=O)Nc3ccc(Cl)c(C(F)(F)F)c3)cc2)ccn1 | ? | -2.0 | -21.7% | -2.6% | -2.8 | -2.5%
SMILES | uPA generation | KCNH2 3.1 block | S-ASM inh | p53 reactivator | hERG WT inh | Mm-Cpn inhibitor
Cc1cc(C)cc(N=c2c([N+](=O)[O-])nn(-c3ccc(Cl)cc3)n2O)c1 | -1.2% | -14.1 | -10.0% | 1.6% | -5.8 | -4.6%
O=S(=O)(c1ccc2c(c1)OCCO2)C1CCC(S(=O)(=O)c2c(F)cccc2F)CC1 (stereo not given) | -1.0% | / | 1.7% | 1.6% | / | 1.5%
CSCCC(NC(=O)c1ccccc1Cl)C(=O)NCCc1ccccn1 (stereo not given) | -15.5% | 3.7 | 1.9% | 7.5% | 0.7 | 0.9%
O=C(c1ccc(Br)cc1)N1CCC2(CC1)NCCc1[nH]cnc12 | 3.9% | -87.3* | 9.6% | -8.9% | ? | 1.7%
CCCC(=O)c1ccc(N2CCCCCC2)c(F)c1 | 5.8% | -2.4 | -1.5% | 39.8µM* | 1.7 | -3.9%
Cc1ccc(NC(=O)CSc2nnc(-c3ccncc3)n2N)cc1C | 1.6% | -7.2 | 5.9% | -2.5% | -204.3* | 1.2%
CCC(=O)Nc1nc(-c2cc([N+](=O)[O-])cs2)cs1 | 31.6% | -9.0 | -3.7% | 7.2% | -7.0 | 35.5µM*
O=C(NCCSC1CCCCC1)c1ccccc1 | 2.3% | / | 0.7% | 9.6% | 29.4 | 0.5%
CC(C)(C)CC(C)(C)SSc1n[nH]c(=S)s1 | -2.7% | -6.8 | -0.8% | / | -7.7 | /
O=C(CNC(=O)c1ccccc1)OCN1C(=O)c2ccccc2C1=O | 3.4% | 13.7 | 3.1% | / | -12.1 | /
C=CCc1ccccc1OCC(O)CN(CC)CC (stereo not given) | 2.2% | 11.4 | 1.7% | -1.4% | 24.1 | 0.5%
OC(COC(c1ccc(Cl)cc1)c1ccc(Cl)cc1)CN1CCCC1 (stereo not given) | 1.0% | -112.0* | -0.4% | / | -139.7* | /
O=C(O)C1C2C=CC(C2)C1C(=O)NCCCN1CCCC1=O (stereo not given) | -2.1% | 11.9 | 1.8% | 15.6% | -128.0* | -0.4%
CCN1CCN(c2oc(COc3ccc(Cl)cc3)nc2C#N)CC1 | 0.4% | -83.2* | 0.1% | -3.3% | 22.5 | -0.7%
Cc1ccnc(N2CCC(C(=O)NCc3ccc4c(c3)OCO4)CC2)n1 | -0.9% | -16.2 | 4.7% | -4.3% | -194.8* | -15.3%
Cc1nn(C)cc1S(=O)(=O)Nc1ccc2c(c1)OCCO2 | 4.6% | -8.5 | 2.2% | 4.2% | -3.5 | -3.0%
CC(C)C[C@H]1CNC(=S)N1CC1CCN(CCCCc2ccccc2)CC1 | -20.7% | -71.2* | 4.0% | / | 11.8 | /
OCCN1CCN(c2nc(-c3ccccc3)c3cc(Br)ccc3n2)CC1 | -2.6% | -71.4* | 9.9% | -8.6% | -29.7 | -6.3%
COc1ccc2cc(-c3ccsc3)ncc2c1 | 8.91µM* | / | 2.8% | ? | / | -4.4%
O=C(/C=C/c1ccccc1)CC(=O)c1ccccc1O | 8.91µM* | -17.2 | -2.3% | 25.6% | / | -6.8%
